Assay [1] addresses Glucocorticoid receptor (Homo sapiens) (UniProt P04150). The assay is described as follows: qHTS assay for small molecule agonists of glucocorticoid receptor signaling (AID 588532; active = well fitted curve in the direction sought with a large enough effect in the signal ratio, with a control signal flat; the % refers to the signal ratio;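 also: 100% = dexamethasone at 0.1 µM and 0% = DMSO only wells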). Particulars: HeLa MMTV-bla, beta-lactamase ratio, agonist, 18 h; stronger effect = higher value; percent of dexamethasone control, DMSO zero. The procedure, abridged:
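Cells were plated and rested 3-5 h at 37 C, compounds were added in titration and incubated 18 h, then CCF4 substrate was loaded for 2 h at RT before reading blue/green fluorescence. EC50 came from Hill-equation fitting.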

Assay [2] is described as follows: qHTS assay for small molecule antagonists of peroxisome proliferator-activated receptor delta signaling (AID 588535; active = well fitted inhibition curve with a large enough effect in the signal ratio, with a control signal flat, not every such curve was filed as active; the % refers to the signal ratio;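 as to max response: cells co-treated with a PPAR-delta agonist as stimulator during compound exposure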). Particulars: HEK293T PPARd-UAS-bla, beta-lactamase FRET ratio, 18 h; 460 nm channel. The procedure, abridged:
(§1)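 Beta-lactamase reporter read-out (405 nm excitation, 460/530 nm emission) after CCF4 loading for 2 hrs at RT. HEK293T PPAR-delta-UAS-bla cells, 2% charcoal/dextran FBS, compounds for 18 hrs at 37 C. Hill fit gave IC50 and efficacy.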

Assay [3] has as its target Peroxisome proliferator-activated receptor delta (Homo sapiens) (UniProt Q03181). The description is as above. Conditions: HEK293T PPARd-UAS-bla, beta-lactamase FRET ratio, 18 h; series mostly up to 76.7 µM. The procedure, abridged:
as §1

In assay [4] the target is Peroxisome proliferator-activated receptor gamma (Homo sapiens) (UniProt P37231). As to the kind of experiment: qHTS assay for small molecule agonists of peroxisome proliferator-activated receptor gamma signaling (AID 588536; active = well fitted curve in the direction sought with a large enough effect in the signal ratio, with a control signal flat, not every such curve was filed as active; the % refers to the signal ratio;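 also: 0% = DMSO basal wells and 100% = rosiglitazone at 2 µM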). Particulars: HEK293 PPARg-UAS-bla, beta-lactamase ratio, 16 h, percent of rosiglitazone response, DMSO as zero; series mostly up to 76.7 µM. The procedure, abridged:
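Beta-lactamase reporter read-out: CCF4 fluorescence (ex 405, em 460/530 nm) after 2 h at RT. HEK293 GeneBLAzer cells were treated for 16 h at 37 C. Hill fits gave EC50 and efficacy versus 2 uM rosiglitazone (100%) and DMSO (0%).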

Assay [5] in a line: qHTS assay for small molecule agonists of retinoid X receptor alpha signaling (AID 588544).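 As to activation: 0% = DMSO basal wells and 100% = reference agonist.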 Conditions: HEK293T RXRa-UAS-bla, beta-lactamase reporter, 18 h; 530 nm emission.
The target in assay [6] is Retinoic acid receptor RXR-alpha (Homo sapiens) (UniProt P19793). The assay is described as above. Particulars: HEK293T RXRa-UAS-bla, beta-lactamase reporter, 18 h; series mostly up to 76.7 µM.
Retinoic acid receptor RXR-alpha (Homo sapiens), sequence (P19793 whole entry, looked up): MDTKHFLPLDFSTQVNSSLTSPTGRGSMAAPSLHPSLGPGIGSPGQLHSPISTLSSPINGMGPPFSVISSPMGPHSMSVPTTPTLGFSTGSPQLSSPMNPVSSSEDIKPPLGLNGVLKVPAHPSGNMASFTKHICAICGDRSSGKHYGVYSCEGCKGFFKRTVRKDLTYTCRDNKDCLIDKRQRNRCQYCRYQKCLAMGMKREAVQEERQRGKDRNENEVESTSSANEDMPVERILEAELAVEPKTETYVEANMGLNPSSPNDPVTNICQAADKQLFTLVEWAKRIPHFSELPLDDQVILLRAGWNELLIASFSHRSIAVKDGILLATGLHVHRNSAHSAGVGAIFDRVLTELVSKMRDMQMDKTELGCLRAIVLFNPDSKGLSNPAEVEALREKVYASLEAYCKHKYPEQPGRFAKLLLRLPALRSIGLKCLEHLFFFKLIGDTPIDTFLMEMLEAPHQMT
Assay [7] concerns the target Thyroid hormone receptor beta (Homo sapiens) (UniProt P10828). As to the kind of experiment: qHTS assay for small molecule agonists of thyroid hormone receptor beta signaling (AID 588545).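 Also: 0% = DMSO only and 100% = 10 nM T3.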 Particulars: TR-UAS-bla GripTite HEK 293, beta-lactamase ratio, agonist mode, 18 h, percent of T3 response, DMSO as zero; series mostly up to 76.7 µM. The procedure, abridged:
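Compounds were tested as agonists in TR-UAS-bla-GripTite HEK 293 cells. After 18 hrs at 37 C, CCF4 substrate was added and fluorescence read after 2 hrs at room temperature.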

Assay [8] is described as follows: qHTS assay for small molecule antagonists of retinoid X receptor alpha signaling (AID 588546; active = well fitted inhibition curve with a large enough effect in the signal ratio, with a control signal flat, not every such curve was filed as active; the % refers to the signal ratio;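 also: cells stimulated with 9-cis-retinoic acid as agonist; % is scaled to controls: 0 for no effect and ±100 for the full control effect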). Particulars: HEK293T RXRa-UAS-bla, beta-lactamase ratio, antagonist mode; measured here: W530 green channel, cytotoxicity proxy. The procedure, abridged: (§2)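 Beta-lactamase reporter inhibition, read as CCF4 fluorescence ratio (ex 405, em 460/530 nm) after 2 h at RT. HEK293T UAS-bla cells, 2500/well, were stimulated with 9-cis-RA at 500 or 100 nM final alongside test compound for 18 h at 37 C.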

Assay [9] deals with Retinoic acid receptor RXR-alpha (Homo sapiens) (UniProt P19793). The description is as above. Particulars: HEK293T RXRa-UAS-bla, beta-lactamase ratio, antagonist mode. The procedure, abridged:
as §2

Assay [10] addresses Thyroid hormone receptor beta (Homo sapiens) (UniProt P10828). The assay is described as follows: qHTS assay for small molecule antagonists of thyroid hormone receptor beta signaling (AID 588547; active = well fitted inhibition curve with a large enough effect in the signal ratio, with a control signal flat, not every such curve was filed as active; the % refers to the signal ratio;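 also: cells stimulated with 0.4 nM T3 agonist during compound exposure; % is scaled to controls: 0 for no effect and ±100 for the full control effect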). Particulars: TR-UAS-bla HEK293, beta-lactamase ratio, antagonist mode, 18 h. The procedure, abridged: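 TR-UAS-bla GripTite HEK293 cells in 2% charcoal/dextran FBS medium; compounds 0.59 nM to 92 uM with T3 at 0.4nM final, 18 h at 37 C. Beta-lactamase read by CCF4 fluorescence (460/530 nm); Hill fits gave IC50 and efficacy.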

Assay [11] can be described thus: qHTS assay for small molecule activators of the p53 signaling pathway (AID 651743; active = well fitted activation curve with a large enough effect in the signal ratio, not every such curve was filed as active; the % refers to the signal ratio; also: % of control where 0% means no effect). Particulars: HCT-116 p53RE-bla, beta-lactamase FRET ratio, 16 h; stronger effect = higher value. The procedure, abridged: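 Reporter: beta-lactamase driven by p53 response elements, stably integrated in HCT-116 cells. Cells seeded at 4,000/well, 5 h preincubation, compound (DMSO) 16 h at 37 C; B/G FRET substrate 2 h RT; fluorescence intensity read.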

A short description of assay [12]: qHTS assay for small molecule activators of the nuclear factor-kappa B (NF-kB) signaling pathway (AID 651749; active = well fitted activation curve with a large enough effect in the signal ratio; the % refers to the signal ratio; also: % of control where 0% means no effect). Particulars: NF-kB-bla ME-180 cells, beta-lactamase FRET ratio, 16 h; stronger effect = higher value. The procedure, abridged:
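NF-kB-bla ME-180 cells, 2,000/well; 23 nL compound or DMSO pinned; 16 hr, 37C/5% CO2; beta-lactamase FRET read-out.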

Assay [13] has as its target Vitamin D3 receptor (Homo sapiens) (UniProt P11473). The assay is described as follows: qHTS assay for small molecule antagonists of vitamin D receptor signaling (AID 588541).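 Also: receptor activated by calcitriol during compound treatment; % is scaled to controls: 0 for no effect and ±100 for the full control effect.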 Particulars: HEK293T VDR-UAS-bla, beta-lactamase ratio, antagonist mode; series mostly up to 76.7 µM. The procedure, abridged:
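VDR-UAS-bla HEK293T cells in 2% charcoal-stripped FBS were stimulated with 1-alpha,25-dihydroxyvitamin D3 (3 nM final) plus compound for 16 h at 37 C. The beta-lactamase CCF4 readout was normalized to 50 nM agonist and DMSO, and Hill fits gave IC50.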

Assay [14] has the same target. As to the kind of experiment: qHTS assay for small molecule agonists of vitamin D receptor signaling (AID 588543).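 Also: 0% = DMSO basal and 100% = reference agonist control.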 Conditions: HEK293T VDR-UAS-bla, beta-lactamase ratio, 16 h; series mostly up to 76.8 µM. The procedure, abridged:
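Measured: β-lactamase reporter activity (CCF4, 405 nm excitation, 460/530 nm emission) in HEK293T VDR-UAS-bla cells after 16 h compound exposure at 37 °C. Normalization against 50 nM 1α,25-dihydroxyvitamin D3 and DMSO; Hill-fit EC50.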

In assay [15] the target is Voltage-gated inwardly rectifying potassium channel KCNH2 (Homo sapiens) (UniProt Q12809). As to the kind of experiment: qHTS Assay for Small Molecule Inhibitors of the Human hERG Channel Activity (AID 588834; active = well fitted inhibition curve with a large enough effect;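 also: lower thallium flux fluorescence means stronger hERG block; nearly all actives have a fitted effect of over 50% in size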; also: potency is read from the fitted curve at half-maximal effect). Conditions: U2OS BacMam hERG, FluxOR thallium flux fluorescence; series mostly up to 92.2 µM. The procedure, abridged: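 Homogeneous FluxOR thallium flux assay using hERG-expressing U2OS cells (BacMam). Compound treatment about 10 minutes preceded stimulation; reduced fluorescence taken as channel block.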
Voltage-gated inwardly rectifying potassium channel KCNH2 (Homo sapiens), sequence (Q12809 whole entry, looked up): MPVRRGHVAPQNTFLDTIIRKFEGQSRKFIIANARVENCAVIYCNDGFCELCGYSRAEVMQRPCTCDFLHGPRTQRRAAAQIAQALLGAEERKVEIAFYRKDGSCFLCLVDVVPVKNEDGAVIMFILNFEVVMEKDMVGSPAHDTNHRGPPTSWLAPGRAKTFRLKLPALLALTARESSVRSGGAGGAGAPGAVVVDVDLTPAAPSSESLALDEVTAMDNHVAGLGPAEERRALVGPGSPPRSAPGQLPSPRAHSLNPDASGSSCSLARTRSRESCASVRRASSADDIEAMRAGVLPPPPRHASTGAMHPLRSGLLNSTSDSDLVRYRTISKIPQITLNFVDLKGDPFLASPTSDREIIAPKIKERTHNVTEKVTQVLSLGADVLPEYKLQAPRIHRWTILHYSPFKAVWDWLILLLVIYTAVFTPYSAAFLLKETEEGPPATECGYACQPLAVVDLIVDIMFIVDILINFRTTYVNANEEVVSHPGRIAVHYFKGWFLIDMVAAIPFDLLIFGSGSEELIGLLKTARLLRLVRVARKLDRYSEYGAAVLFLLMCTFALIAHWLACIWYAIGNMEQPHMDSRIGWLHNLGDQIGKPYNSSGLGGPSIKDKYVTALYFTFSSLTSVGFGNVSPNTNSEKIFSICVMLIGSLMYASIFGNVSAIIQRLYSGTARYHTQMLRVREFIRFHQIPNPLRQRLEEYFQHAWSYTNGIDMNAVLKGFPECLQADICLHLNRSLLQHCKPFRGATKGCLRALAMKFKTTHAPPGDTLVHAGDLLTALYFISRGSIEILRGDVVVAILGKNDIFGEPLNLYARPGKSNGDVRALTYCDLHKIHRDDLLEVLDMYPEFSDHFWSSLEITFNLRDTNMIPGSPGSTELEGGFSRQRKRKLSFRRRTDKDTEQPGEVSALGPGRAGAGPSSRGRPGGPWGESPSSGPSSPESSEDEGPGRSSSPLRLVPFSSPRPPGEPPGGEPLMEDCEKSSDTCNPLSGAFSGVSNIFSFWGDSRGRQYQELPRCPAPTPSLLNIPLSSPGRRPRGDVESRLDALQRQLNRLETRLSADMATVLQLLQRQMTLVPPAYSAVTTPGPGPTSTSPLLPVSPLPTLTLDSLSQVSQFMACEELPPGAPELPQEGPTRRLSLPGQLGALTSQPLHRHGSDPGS

A short description of assay [16]: qHTS assay for small molecule agonists of the antioxidant response element (ARE) signaling pathway (AID 651741; active = well fitted activation curve with a large enough effect in the signal ratio; the % refers to the signal ratio; also: potency is read from the fitted curve at half-maximal effect; as to activation: % of control where 0% means no effect). Particulars: HepG2 ARE-bla reporter, beta-lactamase FRET ratio, 16 h; series mostly up to 96 µM. The procedure, abridged: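 HepG2 ARE-bla reporter cells, 2,000/well; 5 h settle at 37 C/5% CO2; compound pin transfer (23 nL, DMSO); 16 h at 37 C; LiveBLAzer B/G FRET substrate, 2 h RT; fluorescence intensity read.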

Assay [17] addresses Glucocorticoid receptor (Homo sapiens) (UniProt P04150). The assay is described as follows: qHTS assay for small molecule antagonists of glucocorticoid receptor signaling (AID 588533; active = well fitted inhibition curve with a large enough effect in the signal ratio, with a control signal flat, not every such curve was filed as active; the % refers to the signal ratio; also: % is scaled to controls: 0 for no effect and ±100 for the full control effect). Conditions: HeLa MMTV-bla, GRE beta-lactamase ratio, antagonist mode, 18 h; series mostly up to 76.8 µM. The procedure, abridged:
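Antagonist-mode qHTS: compound titrations added to GRE-bla HeLa cells, then dexamethasone 2 nM final; 18 h, 37 C. CCF4 FRET fluorescence normalized to dexamethasone and DMSO; IC50 from Hill fit.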

Results filed as inconclusive are left out. Activity calls are given as the source filed them. Unless noted, calls follow the shape of the full dose curve.

Peroxisome proliferator-activated receptor gamma (Homo sapiens), sequence (P37231 whole entry, looked up): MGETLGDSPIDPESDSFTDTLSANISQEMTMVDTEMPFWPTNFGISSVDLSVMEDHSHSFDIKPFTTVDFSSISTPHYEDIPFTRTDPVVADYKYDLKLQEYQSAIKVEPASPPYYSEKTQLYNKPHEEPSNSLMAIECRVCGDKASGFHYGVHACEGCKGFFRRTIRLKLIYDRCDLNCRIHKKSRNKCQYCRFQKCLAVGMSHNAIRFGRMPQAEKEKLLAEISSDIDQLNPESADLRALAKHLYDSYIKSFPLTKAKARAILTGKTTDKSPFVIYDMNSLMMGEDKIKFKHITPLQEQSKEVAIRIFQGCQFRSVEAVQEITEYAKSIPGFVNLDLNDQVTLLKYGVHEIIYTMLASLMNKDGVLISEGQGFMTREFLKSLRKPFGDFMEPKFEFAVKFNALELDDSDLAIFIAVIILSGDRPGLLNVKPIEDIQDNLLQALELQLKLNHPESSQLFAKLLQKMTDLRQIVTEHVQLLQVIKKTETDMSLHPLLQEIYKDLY
Vitamin D3 receptor (Homo sapiens), sequence (P11473 whole entry, looked up): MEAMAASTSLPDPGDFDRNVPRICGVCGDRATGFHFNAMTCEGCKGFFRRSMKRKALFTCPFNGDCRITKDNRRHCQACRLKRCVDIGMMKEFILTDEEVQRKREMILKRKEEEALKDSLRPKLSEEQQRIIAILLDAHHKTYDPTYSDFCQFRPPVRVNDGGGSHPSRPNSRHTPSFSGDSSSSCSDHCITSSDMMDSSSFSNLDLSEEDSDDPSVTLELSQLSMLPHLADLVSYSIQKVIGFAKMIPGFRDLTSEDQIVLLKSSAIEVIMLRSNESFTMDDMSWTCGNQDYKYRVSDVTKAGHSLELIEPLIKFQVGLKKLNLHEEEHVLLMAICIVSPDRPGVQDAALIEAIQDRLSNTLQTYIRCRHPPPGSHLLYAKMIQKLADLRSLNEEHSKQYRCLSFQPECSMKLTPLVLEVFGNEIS
Thyroid hormone receptor beta (Homo sapiens), sequence (P10828 whole entry, looked up): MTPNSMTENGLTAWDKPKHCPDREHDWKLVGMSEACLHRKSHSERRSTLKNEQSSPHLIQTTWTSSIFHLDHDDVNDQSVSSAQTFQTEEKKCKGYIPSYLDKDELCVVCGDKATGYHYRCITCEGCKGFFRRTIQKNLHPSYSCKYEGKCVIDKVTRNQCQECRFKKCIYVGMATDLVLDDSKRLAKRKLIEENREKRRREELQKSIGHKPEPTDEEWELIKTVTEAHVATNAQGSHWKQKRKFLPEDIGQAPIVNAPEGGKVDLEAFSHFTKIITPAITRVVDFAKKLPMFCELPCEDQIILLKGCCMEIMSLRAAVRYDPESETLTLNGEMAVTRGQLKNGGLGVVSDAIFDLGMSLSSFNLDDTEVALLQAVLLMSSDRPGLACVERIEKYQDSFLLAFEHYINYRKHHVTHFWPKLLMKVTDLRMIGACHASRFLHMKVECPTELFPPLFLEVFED
Peroxisome proliferator-activated receptor delta (Homo sapiens), sequence (Q03181 whole entry, looked up): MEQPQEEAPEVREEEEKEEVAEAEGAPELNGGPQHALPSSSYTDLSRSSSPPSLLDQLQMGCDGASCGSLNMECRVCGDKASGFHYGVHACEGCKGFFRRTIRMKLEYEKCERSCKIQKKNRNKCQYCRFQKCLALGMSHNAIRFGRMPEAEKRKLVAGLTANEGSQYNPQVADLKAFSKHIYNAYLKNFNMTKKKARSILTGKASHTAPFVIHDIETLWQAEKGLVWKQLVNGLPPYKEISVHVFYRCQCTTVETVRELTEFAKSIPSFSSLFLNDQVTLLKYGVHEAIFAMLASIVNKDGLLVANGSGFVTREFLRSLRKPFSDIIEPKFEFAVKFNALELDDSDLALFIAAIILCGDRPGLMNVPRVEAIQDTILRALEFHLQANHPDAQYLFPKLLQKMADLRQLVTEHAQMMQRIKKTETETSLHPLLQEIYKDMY
Glucocorticoid receptor (Homo sapiens), sequence (P04150 whole entry, looked up): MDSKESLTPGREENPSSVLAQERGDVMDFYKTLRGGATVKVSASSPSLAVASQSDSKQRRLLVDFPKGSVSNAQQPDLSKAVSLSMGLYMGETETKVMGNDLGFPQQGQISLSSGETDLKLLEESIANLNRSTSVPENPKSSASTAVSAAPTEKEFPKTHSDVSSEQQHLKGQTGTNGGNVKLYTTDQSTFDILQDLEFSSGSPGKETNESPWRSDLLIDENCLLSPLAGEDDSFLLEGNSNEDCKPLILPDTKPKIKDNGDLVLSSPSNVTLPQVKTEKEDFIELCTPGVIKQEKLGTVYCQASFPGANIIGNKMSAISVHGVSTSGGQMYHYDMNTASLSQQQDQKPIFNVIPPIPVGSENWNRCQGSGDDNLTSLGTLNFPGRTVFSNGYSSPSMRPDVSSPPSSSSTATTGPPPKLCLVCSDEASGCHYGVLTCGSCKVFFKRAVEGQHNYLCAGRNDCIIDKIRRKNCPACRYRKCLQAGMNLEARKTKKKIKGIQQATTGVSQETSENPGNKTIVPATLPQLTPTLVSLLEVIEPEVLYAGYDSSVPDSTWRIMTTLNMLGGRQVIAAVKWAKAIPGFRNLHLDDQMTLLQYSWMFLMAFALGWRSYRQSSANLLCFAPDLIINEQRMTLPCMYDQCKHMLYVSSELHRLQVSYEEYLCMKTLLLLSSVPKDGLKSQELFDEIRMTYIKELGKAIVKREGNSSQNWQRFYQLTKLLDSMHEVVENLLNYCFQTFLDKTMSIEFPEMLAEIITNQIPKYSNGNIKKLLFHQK

As to `CCN(CC)c1cccc(O)c1`, the activation was -1.18% (inactive) in assay [1], -0.279% (inactive) in [11] and 0.251% (inactive) in assay [12]. The max response is 12.9% in [2], -9.19% in assay [5], 6.69% in assay [8] and 9.83% (inactive) in assay [9]. Moreover, the Potency entry in assay [3] was “inactive”. The result in assay [4], in assay [6] and in assay [7] was inactive. For the same compound, in [10], the activity change % (negative = inhibition) is 4.53% (inactive).
For the compound `CC(=O)C1(C)CC2=C(CCCC2(C)C)CC1C` (centres undefined), the activation in assay [1] was -5.53% (inactive); in assay [11] it was -2.14% (inactive). The max response in assay [2] is 12.6%; in assay [5], -9.8%; in [8], -2.18%; in assay [9], 25.5% (inactive). Further, the Potency result in assay [3] and in [16] was “inactive” throughout. Moreover, the outcome in assay [4], in assay [13], in [14] and in [6] was inactive. Also, in assay [10], the activity change % (negative = inhibition) is -1.03% (inactive). Besides, in assay [15], the Potency is 15.8 µM (active).
Consider `Cc1ccccc1C(=O)O`, for which the activation in assay [1] was -5.56% (inactive); in assay [12], -1.6% (inactive). The outcome in [4], in assay [13], in assay [14] and in assay [6] was inactive. Besides, the figures for the max response in assay [5], in assay [8] and in assay [9] were -19.5%, -2.02% and 37.3% (inactive), respectively. Moreover, the activity change % (negative = inhibition) in [10] is -4.62% (inactive). Further, the Potency result in [15] and in assay [16] was “inactive” each time.
Consider `Cc1ccc([N+](=O)[O-])c(N)c1`, for which the activation in assay [1] is -0.729% (inactive); in assay [11], -3.31% (inactive); in [12], -0.448% (inactive). In addition, the max response in [2] is -3.65%; in [5], 3%; in assay [8], -20.5%; in [9] it was -4.21% (inactive). For the same compound, the Potency result in assay [3] and in assay [15] was “inactive” throughout. Also, the outcome in [4], in [13], in assay [14], in [6] and in [7] was inactive. For the same compound, the activity change % (negative = inhibition) in [10] was -0.142% (inactive).
As to `CC(=O)c1nccs1`, the result in assay [17], in [4], in assay [13], in [14], in assay [6] and in assay [7] was inactive. For the same compound, the max response is -6.53% in [2], 4.76% in assay [5], -5.53% in [8] and -9.7% (inactive) in assay [9]. For the same compound, the Potency result in [3], in assay [15] and in assay [16] was “inactive” in each case. The activity change % (negative = inhibition) in assay [10] was 1.64% (inactive). In addition, the activation in assay [11] is -4.02% (inactive).
Turning to `CC1=C(/C=C/C(C)=C/C=C/C(C)=C\C=O)C(C)(C)CCC1`, the results for the activation in [1], in [11] and in [12] were 1.42% (inactive), 8.65% (inactive) and -1.57% (inactive), respectively. Besides, the result in assay [13], in [14] and in assay [7] was inactive. For the same compound, the activity change % (negative = inhibition) in assay [10] was -14.6% (inactive). In addition, in [16], the Potency is 37.6 µM (active).
`CC(C)=C1CCC(C)CC1=O` (centres undefined): the outcome in assay [17], in assay [4], in [13] and in assay [14] was inactive. The max response was -8.22% in assay [2], -4.57% in assay [5], 3.58% in assay [8] and 6.87% (inactive) in assay [9]. Besides, the Potency entry in assay [3] and in assay [16] was “inactive” in each case. The activity change % (negative = inhibition) in assay [10] was -6.39% (inactive). For the same compound, the activation in [11] is -1.57% (inactive); in assay [12] it was -0.315% (inactive).
